Assay outcomes: PubChem, National Center for Advancing Translational Sciences (NCATS)
PI5P4Ka inh = qHTS for Inhibitors of phosphatidylinositol 5-phosphate 4-kinase (PI5P4K); Phosphatidylinositol 5-phosphate 4-kinase type-2 alpha (Homo sapiens), P48426; PI5P4Kalpha enzyme, ADP-Glo luminescence, 60 min; active compounds read low; max response, %; 330,000 tested, 1.2% active; AID 652105, 2013; active = max response of -50% or lower; inconclusive = between -30% and -50%; inactive = -30% or higher; also: value at the top dose of about 77 µM; % is scaled to controls: 0 for no effect and ±100 for the full control effect
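Quantitative HTS of the MLSMR library against PI5P4Kalpha with substrate. ATP added last at 5 microM final; room temperature, 60 minutes. Remaining ATP depleted, ADP converted and read as luminescence.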
GCN5L2 inh = qHTS Assay for Inhibitors of GCN5L2; GCN5L2 HAT assay, ThioGlo1 CoA-SH fluorescence; Potency, µM (top dose mostly 58.9 µM), for the others: at the highest dose activity change, negative = inhibition, hits mostly inhibitors; 390,000 tested, 0.21% active; also: potency is read from the fitted curve at half-maximal effect; % is scaled to controls: 0 for no effect and ±100 for the full control effect
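Free CoA generated was detected with ThioGlo1 (50uM) fluorescence at Ex340nm/Em540nm, read immediately and after 20 min at room temperature. Enzyme, 20 nM in HEPES pH 7.5 buffer, saw compounds 15 min before adding 75uM H3(1-25) peptide and 70uM acetyl-CoA.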
Rango dissoc inh = qHTS Assay for Inhibitors of RanGTP induced Rango (Ran-regulated importin-beta cargo) - Importin beta complex dissociation; Biochemical FRET Rango-importin beta, RanGTP-induced dissociation; Potency, µM (titrated, usually from 46.1 µM), without a hit: at the highest dose activity change, negative = inhibition; 340,000 tested, 0.071% active; calls by dose curve; also: potency is read from the fitted curve at half-maximal effect; % of control where 0% means no effect; nearly all actives have a fitted effect of over 45% in size
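Compounds sat 5 min at room temperature with 0.1 uM Rango biosensor plus 0.25 uM importin beta, then FRET pre-read. RanGTP-RCC1 (0.6 uM Ran, 2mM GTP, 0.2 uM RCC1) added for 45 min, and the CFP/YFP post-read measured blocked complex dissociation.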
VDR inh = Inhibitors of the vitamin D receptor (VDR): qHTS. Vitamin D3 receptor (Homo sapiens), P11473. VDR-SRC2-3 peptide fluorescence polarization, 2 h. Potency, µM, for inactives: max response, negative = inhibition, hits mostly inhibitors. 400,000 tested, 0.93% active; also: potency is read from the fitted curve at half-maximal effect; % is scaled to controls: 0 for no effect and ±100 for the full control effect
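FP read-out; VDR + SRC2-3 coactivator peptide; 23 nl compound by pintool; 2 h RT incubation; reagents held at 4 deg C, protected from light.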
Rango-impB inh = qHTS Assay for Inhibitors of Rango (Ran-regulated importin-beta cargo) - Importin beta complex formation; Importin subunit beta-1 (Homo sapiens), Q14974; Rango CFP/YFP FRET sensor + importin beta, 45 min; Potency, µM (doses to about 92.2 µM), without a hit: top-dose inhibition of complex formation; 340,000 tested, 0.031% active; calls by dose curve;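 also: potency is read from the fitted curve at half-maximal effect; 0% = DMSO wells and 100% = buffer wells lacking importin beta; nearly all actives have a fitted effect of over 15% in size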
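Inhibition scored from the CFP 486 nm/YFP 530 nm FRET ratio 45 min after adding 0.125 microM importin beta to 50 nM Rango biosensor preincubated 5 min with compound (room temperature, PBS with DTT, Tween-20, BSA). No-importin wells as positive control.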
PLK1 PBD inh = qHTS for Inhibitors of PLK1-PDB (polo-like kinase 1 - polo-box domain): Primary Screen | Potency, µM, inactives show max response, negative = inhibition, usual class: inhibitors | AID 720504, 2013 | 360,000 tested, 2.8% active | Serine/threonine-protein kinase PLK1 (Homo sapiens), P53350 | Plk1 PBD binding of FITC phosphopeptide, fluorescence polarization; also: potency is read from the fitted curve at half-maximal effect; series mostly up to about 57 µM; % is scaled to controls: 0 for no effect and ±100 for the full control effect; nearly all actives have a fitted effect of over 65% in size
Target sequence (P53350 whole entry, looked up, the tested form may be a part): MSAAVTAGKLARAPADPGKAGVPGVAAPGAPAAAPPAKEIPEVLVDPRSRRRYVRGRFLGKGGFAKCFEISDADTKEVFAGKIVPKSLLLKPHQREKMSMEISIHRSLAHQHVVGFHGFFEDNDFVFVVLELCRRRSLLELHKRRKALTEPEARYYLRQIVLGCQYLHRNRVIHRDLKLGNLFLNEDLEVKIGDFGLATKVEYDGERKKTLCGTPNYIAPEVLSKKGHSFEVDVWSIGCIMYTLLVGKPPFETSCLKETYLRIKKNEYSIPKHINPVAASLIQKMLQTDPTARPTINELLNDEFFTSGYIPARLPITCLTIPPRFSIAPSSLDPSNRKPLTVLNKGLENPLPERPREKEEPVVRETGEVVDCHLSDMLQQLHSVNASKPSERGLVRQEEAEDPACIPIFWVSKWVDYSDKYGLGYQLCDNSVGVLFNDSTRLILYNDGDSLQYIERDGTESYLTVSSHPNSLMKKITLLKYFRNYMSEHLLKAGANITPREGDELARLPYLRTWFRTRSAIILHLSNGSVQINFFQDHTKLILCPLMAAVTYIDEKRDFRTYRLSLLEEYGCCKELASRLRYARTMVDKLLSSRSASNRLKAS
Starred values were filed as active, the others as inactive; ! = not active in a repeat; [ ] = another dose, or the depositor's remark. The list is not random: actives were taken first. Their share in the collection is about 3.6%. Unless noted, calls follow the shape of the dose curve; as a rule, active = well fitted curve in the direction sought with a large enough effect; inconclusive = small, poorly fitted or top-dose-only effect, or another doubt; inactive = no such curve, though single readings can be large; an effect the other way counts as inactive or inconclusive.

Results for O=C(Nc1nc(=S)ss1)c1ccc(Cl)cc1Cl ?
PI5P4Ka inh: inconclusive; GCN5L2 inh: -7.2%; Rango dissoc inh: -7.2%; VDR inh: -14.1%; Rango-impB inh: -0.7%; PLK1 PBD inh: 15µM*

How did Nc1nc(NCc2cccc(Cl)c2)c2[nH]cnc2n1 do in these assays?
VDR inh: 1.1%

What do the screens show for `Cc1ccc(S(=O)(=O)N2[C@@H](c3ccc(Cl)cc3)C(C(=O)O)=CC[C@H]2c2cccc(C)c2)cc1`?
PI5P4Ka inh: -0.1; GCN5L2 inh: -9.7%; Rango dissoc inh: 7.6%; VDR inh: -12.0%; Rango-impB inh: -0.2%; PLK1 PBD inh: inconclusive

Results for COC(=O)C1=C(C)N(CCCC(=O)O)C(=O)NC1c1cccc(Cl)c1Cl (stereo unspecified) ?
PI5P4Ka inh: -97.8*; Rango dissoc inh: 13.9%; VDR inh: 5.1%; Rango-impB inh: -0.4%; PLK1 PBD inh: 2.0%

What do the screens show for `CC1=NN(c2ccc(C)c(C)c2)C(=O)C1C(c1cccc(O)c1)C1C(=O)N(c2ccc(C)c(C)c2)N=C1C` (stereo unspecified)?
PI5P4Ka inh: 3.5; GCN5L2 inh: -14.3%; Rango dissoc inh: -4.1%; VDR inh: inconclusive; Rango-impB inh: 7.9%; PLK1 PBD inh: 8.44µM*

How did C/C(CCC(=O)O)=N/Nc1ccc([N+](=O)[O-])cc1[N+](=O)[O-] do in these assays?
PI5P4Ka inh: -5.2; GCN5L2 inh: -5.5%; Rango dissoc inh: -11.3%; VDR inh: -2.6%; Rango-impB inh: 4.1%; PLK1 PBD inh: -7.0%

How did N#CC1=C(S)N(c2ccccc2)C(c2ccc(-c3ccccc3Cl)o2)NC1=O (stereo unspecified) do in these assays?
PI5P4Ka inh: -1.4; GCN5L2 inh: -14.5%; Rango dissoc inh: 8.7%; VDR inh: 39.8µM*; Rango-impB inh: 0.2%; PLK1 PBD inh: 18.9µM*

How did CCOC(=O)N1CCN(C(=O)CN2C(=O)/C(=C\c3cccc(OC)c3)SC2=S)CC1 do in these assays?
VDR inh: -1.1%

What do the screens show for `COc1ccccc1N1CCN(C(=O)COc2cc(C)ccc2C)CC1`?
PI5P4Ka inh: -9.9; GCN5L2 inh: 1.0%; Rango dissoc inh: -3.0%; VDR inh: 39.8µM*; Rango-impB inh: -2.9%; PLK1 PBD inh: 21.2µM*

How did O=C(NNS(=O)(=O)c1ccccc1[N+](=O)[O-])c1ccc(O)cc1 do in these assays?
PI5P4Ka inh: -7.2; GCN5L2 inh: -7.4%; Rango dissoc inh: 14.6%; VDR inh: -3.6%; Rango-impB inh: 7.5%; PLK1 PBD inh: 23.8µM*

How did COc1ccc2cc[nH]c2c1 do in these assays?
PI5P4Ka inh: 0.4; GCN5L2 inh: -1.8%; Rango dissoc inh: -3.0%; VDR inh: inconclusive; Rango-impB inh: -3.4%; PLK1 PBD inh: 21.2µM*

What do the screens show for `CCOCCc1nn2c(=O)cc(COC(=O)c3ccccc3NC(=O)C3CCCCC3)nc2s1`?
GCN5L2 inh: -14.6%; VDR inh: 1.6%

Results for COc1ccccc1N(CC(=O)NC(C)(C)C)S(=O)(=O)c1cccs1 ?
PI5P4Ka inh: -10.7; GCN5L2 inh: -5.8%; Rango dissoc inh: 3.9%; VDR inh: inconclusive; Rango-impB inh: -0.2%; PLK1 PBD inh: 26.7µM*

How did S=c1[nH]nc2n1CCCN2 do in these assays?
PI5P4Ka inh: -1.7; GCN5L2 inh: 1.9%; Rango dissoc inh: 3.4%; VDR inh: -2.4%; Rango-impB inh: 0.6%; PLK1 PBD inh: 29.9µM*

What do the screens show for `Cc1cc(C)nc(NS(=O)(=O)c2ccc(NC(=O)CSc3ncn[nH]3)cc2)n1`?
PI5P4Ka inh: -20.7; GCN5L2 inh: -8.2%; Rango dissoc inh: 7.2%; VDR inh: 8.6%; Rango-impB inh: -1.7%; PLK1 PBD inh: 26.7µM*

How did O=[N+]([O-])c1ccc(Cl)c(S(=O)(=O)Nc2cccc(S(=O)(=O)NC3=NCCC3)c2)c1 do in these assays?
PI5P4Ka inh: -14.2; GCN5L2 inh: -10.0%; Rango dissoc inh: -9.5%; VDR inh: 79.4µM*; Rango-impB inh: -1.7%; PLK1 PBD inh: inconclusive

Results for COc1ccc([C@]23Cc4ccccc4C(O2)C2=C(O3)C(=O)c3ccccc3C2=O)cc1 ?
GCN5L2 inh: 0.2%[12.7 µM]

What do the screens show for `CCCCCNc1nc2c(-c3ccccc3)nnn2c2ccccc12`?
GCN5L2 inh: -5.0%; VDR inh: -15.3%

What do the screens show for `O=C(O)C1=CC[C@@H](c2ccc(Cl)cc2)N(S(=O)(=O)c2ccc(Cl)cc2)[C@H]1c1cccc(Cl)c1`?
PI5P4Ka inh: -5.8; GCN5L2 inh: inconclusive; Rango dissoc inh: 0.6%; VDR inh: -6.3%; Rango-impB inh: 1.7%; PLK1 PBD inh: 29.9µM*

What do the screens show for `COc1ccc(C=C2c3ccccc3C(=O)c3ccccc32)c(OC)c1`?
GCN5L2 inh: -4.0%

What do the screens show for `CCOC(=O)C1=C(C)N(CCCCCC(=O)O)C(=O)NC1c1ccccc1OS(=O)(=O)c1ccc(C)cc1` (stereo unspecified)?
PI5P4Ka inh: -14.4; Rango dissoc inh: 8.1%; VDR inh: inconclusive; Rango-impB inh: -0.5%; PLK1 PBD inh: -2.9%

How did COc1cc(-c2nn3c(-c4ccccc4)nnc3s2)cc(OC)c1OC do in these assays?
GCN5L2 inh: -1.8%; Rango dissoc inh: 11.0%; VDR inh: 1.1%; Rango-impB inh: 0.8%; PLK1 PBD inh: -6.9%

What do the screens show for `COC(=O)c1c(N2C(=O)CC(Sc3ccccc3C(=O)O)C2=O)sc2c1CCCC2` (stereo unspecified)?
PI5P4Ka inh: -22.2; GCN5L2 inh: -3.3%; Rango dissoc inh: 38.3%; VDR inh: -4.0%; Rango-impB inh: 0.1%; PLK1 PBD inh: 23.8µM*

What do the screens show for `O=S(=O)(c1ccccc1)N1CCC2(CC1)CN(c1ncccn1)C2`?
GCN5L2 inh: -5.4%; VDR inh: 0.8%

What do the screens show for `COc1ccc(/C=C/C(=O)Nc2sc3c(c2C(N)=O)CCC(C)C3)cc1OC` (stereo unspecified)?
GCN5L2 inh: -7.0%; VDR inh: 1.4%

What do the screens show for `O=C(c1cccc(-n2cccc2)c1)N1CCN(S(=O)(=O)c2c(F)cccc2F)CC1`?
PI5P4Ka inh: -28.0; GCN5L2 inh: 1.2%; Rango dissoc inh: -2.7%; VDR inh: 8.3%; Rango-impB inh: 0.2%; PLK1 PBD inh: -13.3%

Results for FC(F)(F)c1nnc2n1N=C(c1ccccc1)CS2 ?
PI5P4Ka inh: -0.5; GCN5L2 inh: 5.4%; Rango dissoc inh: 0.1%; VDR inh: -21.4%; Rango-impB inh: -1.6%; PLK1 PBD inh: 4.0%

How did CNS(=O)(=O)c1cccc(C(=O)OCc2cc(=O)n3cc(Br)ccc3n2)c1 do in these assays?
PI5P4Ka inh: -18.6; GCN5L2 inh: -4.4%; Rango dissoc inh: -2.5%; VDR inh: -7.5%; Rango-impB inh: 0.8%; PLK1 PBD inh: -17.1%
